Rce1 inh: yeast Ras-converting enzyme inhibition | calls only | yeast membranes, quenched prenylated peptide cleavage fluorescence | hit rate 0.27% among 290,000 | Q03530;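 active = fall in fluorescence gain of 50% or more versus controls, with final raw signal at or below 3038400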
FID counter: counter-screen for HCV NS3 helicase inhibitors: DNA intercalator displacement. DNA fluorescent intercalator displacement, fluorescence. inhibition, % at 7.9 µM. hit rate 0.17% among 290,000; in the data active = inhibition above about 37%;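 note: higher means more ethidium bromide displaced from hairpin DNA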
Kir21 inh: blocks the mouse Kir2.1 inward-rectifier potassium channel; HEK293-Kir2.1, FluxOR thallium flux fluorescence; stronger effect = lower value; B-score at 10 µM; hit rate 0.85% among 310,000; AID 1672;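 active = fluorescence ratio B-score at or below minus 3 SD of library scores, with starting-brightness B-score within 2 SD, cut at about -4.2 in these data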;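 note: channel flux triggered by added potassium and thallium sulfate stimulus; B-score of peak minus minimum fluorescence over baseline after thallium stimulus; more negative B-score means stronger Kir2.1 block with less thallium influx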
Target sequence (P35561 whole entry, looked up): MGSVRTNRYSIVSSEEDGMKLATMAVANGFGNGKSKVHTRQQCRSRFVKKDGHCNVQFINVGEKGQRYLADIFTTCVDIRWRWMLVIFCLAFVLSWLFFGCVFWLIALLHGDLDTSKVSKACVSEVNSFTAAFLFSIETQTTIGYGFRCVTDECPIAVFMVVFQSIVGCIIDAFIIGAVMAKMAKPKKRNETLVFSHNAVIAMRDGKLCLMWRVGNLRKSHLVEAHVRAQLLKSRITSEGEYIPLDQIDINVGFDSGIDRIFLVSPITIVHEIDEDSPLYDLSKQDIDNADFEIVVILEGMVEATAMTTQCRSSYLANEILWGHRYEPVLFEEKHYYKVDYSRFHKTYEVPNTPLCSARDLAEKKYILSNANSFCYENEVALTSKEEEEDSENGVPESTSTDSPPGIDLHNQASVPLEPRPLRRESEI
M18AAP inhibitor: blocks P. falciparum M18 aspartyl aminopeptidase. recombinant PfM18AAP, H-Glu-NHMec fluorogenic cleavage. inhibition, % at 7.35 µM. hit rate 1.2% among 290,000. AID 1822;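 active = inhibition above the campaign mean inhibition over all tested compounds plus 3 SD, cut at about 28% in these data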
Each line names hits and unclear results; the compound was inactive in the other large screens. Most compounds without a hit are left out; they make up all but 2.3% or so of the library.

CCN(CC)CCNC(=S)Nc1ccc2nc(N3CCN(C)CC3)cc(C)c2c1	FID counter 44
CC(=O)N1Cc2ccccc2C(C)CC12CCCC2 (configuration not stated)	Kir21 inh -5.1
CC1(C)Cc2cccc(Oc3cc(NN4CCCCC4)c([N+](=O)[O-])cc3[N+](=O)[O-])c2O1	none
CC1CCCCN1CC(O)COCCC12CC3CC(CC(C3)C1)C2 (configuration not stated)	FID counter 44
Cc1ccc(S(=O)(=O)NCCCNS(=O)(=O)c2ccccc2[N+](=O)[O-])cc1	none
CCOc1ccc(NS(=O)(=O)c2ccc(OC)c(C)c2)cc1	Kir21 inh -7.5
O=C(NCSc1ccnc(SCNC(=O)c2ccccc2)n1)c1ccccc1	M18AAP inhibitor 38
CCOC(=O)C1=C(CN2CCN(C(=O)c3ccco3)CC2)NC(=O)NC1c1ccccc1 (configuration not stated)	none
CC(C)n1c(NCCO)nc2ccccc21	none (no result: Rce1 inh)
CCn1c(SCC(=O)NC2CC2)nnc1-c1ccc(C)cc1	none
Cc1ccc(CNCCC2=CCCCC2)cc1	Kir21 inh -6.9
O=C(N/N=C/c1ccc([N+](=O)[O-])o1)c1ccc2c(c1)OCO2	M18AAP inhibitor 30
O=S(=O)(c1ccc(Cl)cc1)N1CCCC1c1nc(-c2ccc(Cl)cc2)no1 (configuration not stated)	none
COc1ccccc1NS(=O)(=O)c1ccc(OC)c(OC)c1	none
CC(CCc1ccc(O)cc1)NC1C2CC3CC(C2)CC1C3 (configuration not stated)	none
C(=C\c1ccccc1)/CSc1nnc(-c2ccccn2)n1Cc1ccco1	Kir21 inh -7.9
CCC/C(=N\NC(=O)C1CC1)c1ccc(Br)cc1	none
CCNc1nc(NCC)nc(NS(=O)(=O)c2ccc(N)cc2)n1	none
COc1ccc(CC(=O)NC2CCSc3ccccc32)c(OC)c1 (configuration not stated)	Kir21 inh -5.9
Cc1c(Br)c([N+](=O)[O-])nn1CC(=O)Nc1ccc2nc3n(c(=O)c2c1)CCCC3	FID counter 64
C=CCCC1(C)C(=O)N(c2ccccc2)c2ccccc21 (configuration not stated)	Kir21 inh -6
c1csc(-c2nc(NCC3CCCO3)c3ccccc3n2)c1 (configuration not stated)	none
NC(=S)N/N=C/c1ccc(-c2cc(Cl)cc(Cl)c2)o1	none
COc1ccc(CNC(=O)c2csc(Cc3ccc(Cl)cc3)n2)cc1	Kir21 inh -9
CN(Cc1ccccc1)C(=O)COc1cccnc1[N+](=O)[O-]	none
COc1ccc(C[C@@H]2CN3C(=NC[C@@H]3C)N2C[C@H](C)NC(=O)CCC2CCCCC2)cc1	none
CCOc1c(Cl)cc(CNCC(C)C)cc1OC	none
Cc1noc(C)c1CSc1nnc2scc(-c3ccc(Cl)cc3)n12	Kir21 inh -4.38
Cc1nnc(NC(=O)CSc2ccc(-c3ccccn3)nn2)s1	none
CCN1CCN(Cc2ccc(NC(=O)c3cc(NC(=O)c4cc(C)on4)cc(OC)c3)cc2C(F)(F)F)CC1	FID counter 42
NC(=NCCc1c[nH]c2ccccc12)NS(=O)(=O)c1ccc(F)cc1	none
c1ccc(-c2csc3nnc(SCc4ccc5c(c4)OCO5)n23)cc1	Kir21 inh -4.27
COc1ccc(C2c3c(ncn(CCN4CCOCC4)c3=N)Oc3ccc4ccccc4c32)cc1 (configuration not stated)	Rce1 inh active
N#Cc1c(NCCN)nc(-c2ccccc2)c2c1CCCC2	Kir21 inh -6
O=C(CNCCN1CCOCC1)Nc1ccccc1Sc1ccccc1	none
COc1ccccc1-c1cc(C(F)(F)F)nc(S(=O)(=O)CCCC(=O)NCc2ccc(F)cc2)n1	Rce1 inh active
COc1ccc(-n2nc([N+](=O)[O-])c(=NCCc3cccc(C)c3)n2O)cc1	none
O=C(CCN1CCOCC1)NNC(=S)NC(=O)c1ccc(Br)cc1	M18AAP inhibitor 30
COc1ccccc1CN=C1Nc2ccccc2CS1	Kir21 inh -13.1
COc1cc(/C=C2\C(=O)ON=C2c2ccccc2)cc(Cl)c1O	Kir21 inh -10.3
O=C(COC(=O)c1ccc2ncsc2c1)NC(=O)c1ccccc1	M18AAP inhibitor 31
COc1ccc(CCN(Cc2cc3ccc(C)cc3n3nnnc23)C(C)=O)cc1OC	none
COc1ccc2nc(-c3ccco3)c(-c3ccco3)nc2c1	none
COc1ccccc1C(=O)CSc1ccccn1	none
COc1cccc(/C=N/Nc2ncnc3c2[nH]c2ccc(C)cc23)c1OC	none
C/C(=N\N=C(N)N)c1cc(Cl)ccc1Cl	Kir21 inh -5.8
CC(C)N(Cc1ccccc1)S(=O)(=O)c1cccs1	Kir21 inh -4.8
CC(=O)N1c2ccccc2C(C)CC12CCCCC2 (configuration not stated)	Kir21 inh -4.7
O=C(CCN1CCN(Cc2ccccc2)CC1)NNC(=O)Nc1cccc(C(F)(F)F)c1	none
CC(N=Cc1cc([N+](=O)[O-])ccc1O)c1ccccc1 (configuration not stated)	none
COc1ccc(Br)cc1S(=O)(=O)N1CCOCC1	none
O=C(NNC(=O)c1ccc(O)c(Cl)c1)c1cccc(S(=O)(=O)N2CCOCC2)c1	Rce1 inh active (no result: FID counter, M18AAP inhibitor)
Cc1ccc(/C=C2/C(=O)ON=C2c2ccccc2)o1	Kir21 inh -5.9
COCc1cc(C)n(CC(=O)NCc2ccccc2)c(=O)c1C#N	Rce1 inh active
O=c1/c(=C/c2ccc([N+](=O)[O-])cc2)sc2n1CCCN=2	M18AAP inhibitor 28
Cc1cc(C)n(-c2nc(SCC(=O)O)c3c4c(sc3n2)COC(C)(C)C4)n1	none
COc1ccc(C2(C(=O)NCCc3ccccc3)CCCC2)cc1	none
COC(=O)C1=Cc2cc(OC)cc([N+](=O)[O-])c2OC1N1CCOCC1 (configuration not stated)	none
COc1ccc(CCNC(=O)COc2ccc(N(C)S(=O)(=O)c3ccc(Cl)cc3)cc2)cc1	Kir21 inh -5.9
O=C(CN1CCC(C(O)(c2ccccc2)c2ccccc2)CC1)Nc1cc(Cl)ccc1Cl	none
Cc1cc(C)c(S(=O)(=O)NCCc2ccccc2)c(C)c1	Kir21 inh -10.1
O=C1c2cccc3cc([N+](=O)[O-])cc(c23)C(=O)N1CCN1CCCC1	FID counter 72
CC(NCC(O)COC1CCC(C(C)(C)C)CC1)c1ccccc1 (configuration not stated)	Kir21 inh -8.6 (no result: Rce1 inh)

Source: PubChem BioAssay
